Inconclusive results are not listed. Activity calls are given as the source filed them. The calls were made as follows, unless noted: active = hit-call score of the fitted dose curve at least 0.9, where 1 is the maximum; inactive = score below 0.9.
What was measured:
[1] = ACEA_ER_80hr: ACEA Biosciences xCELLigence Real-Time Cell Analysis on Estrogen Receptor Agonism for Proliferation (AID 2282667; active = hit-call score of the fitted dose curve at least 0.9, where 1 is the maximum); conditions: T47D proliferation, impedance (xCELLigence), 80 h
How it was run: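 Cell-growth kinetics were measured by impedance in T47D cells treated continuously with compound (top 100 uM final, 1:4 steps, 8 points). Activity at 80 h was scored as signal gain over the DMSO baseline.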

[2] = ATG_CRE_CIS: Attagene CIS-FACTORIAL HepG2 Assay for human cAMP Responsive Element (CRE) binding protein 3 (AID 2282926); conditions: HepG2 CRE cis-reporter, Attagene multiplexed mRNA; actives raise or lower the signal
How it was run: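 Cells carrying cis-regulated reporter constructs respond through their own endogenous factors. After 24 h treatment, RNA is reverse-transcribed, amplified, labelled and sized by capillary electrophoresis; up- and down-regulation are both scored against vehicle.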

[3] = molecular target: CCAAT/enhancer-binding protein beta (Homo sapiens) (UniProt P17676); experiment: ATG_C_EBP_CIS: Attagene CIS-FACTORIAL HepG2 Assay for human CCAAT/Enhancer Binding Protein (C/EBP) beta (AID 2282927); conditions: HepG2 Attagene cis-factorial transcription factor reporter; actives raise or lower the signal
Chain of CCAAT/enhancer-binding protein beta (Homo sapiens) (P17676 whole entry, looked up): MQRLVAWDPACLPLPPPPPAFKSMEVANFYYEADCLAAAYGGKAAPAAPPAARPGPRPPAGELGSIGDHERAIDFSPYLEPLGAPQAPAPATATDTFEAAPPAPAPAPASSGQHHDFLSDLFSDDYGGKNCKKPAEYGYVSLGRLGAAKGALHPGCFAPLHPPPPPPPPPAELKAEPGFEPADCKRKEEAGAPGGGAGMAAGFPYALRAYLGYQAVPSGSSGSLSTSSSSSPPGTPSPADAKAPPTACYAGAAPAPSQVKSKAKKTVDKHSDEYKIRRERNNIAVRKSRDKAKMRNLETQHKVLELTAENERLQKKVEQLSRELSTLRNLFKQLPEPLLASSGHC
How it was run: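 Transiently transfected HepG2 (MRTU library, endogenous TF-driven promoters); 24 h dosing; total RNA → oligo(dT) RT → PCR → 6-FAM primer extension → HpaI digest → CE; fit bidirectionally vs DMSO.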

[4] = ATG_DR4_LXR_CIS: Attagene CIS-FACTORIAL HepG2 Assay for human Liver X Receptor (LXR), DR4 submotif (AID 2282929); conditions: HepG2 Attagene DR4 cis-reporter, mRNA transcription; actives raise or lower the signal
How it was run: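 Endogenous factor activity at a DR4 cis-element is read as reporter mRNA in transiently transfected HepG2 cells. Exposure lasts 24 h; transcripts are amplified, fluorescently labelled and sized by capillary electrophoresis, with DMSO as baseline.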

[5] = molecular target: Aryl hydrocarbon receptor (Homo sapiens) (UniProt P35869); experiment: ATG_Ahr_CIS: Attagene CIS-FACTORIAL HepG2 Assay for human Aryl Hydrocarbon Receptor (Ahr) (AID 2282930); conditions: HepG2 AhR cis-factorial reporter transcription; actives raise or lower the signal
Chain of Aryl hydrocarbon receptor (Homo sapiens) (P35869 whole entry, looked up): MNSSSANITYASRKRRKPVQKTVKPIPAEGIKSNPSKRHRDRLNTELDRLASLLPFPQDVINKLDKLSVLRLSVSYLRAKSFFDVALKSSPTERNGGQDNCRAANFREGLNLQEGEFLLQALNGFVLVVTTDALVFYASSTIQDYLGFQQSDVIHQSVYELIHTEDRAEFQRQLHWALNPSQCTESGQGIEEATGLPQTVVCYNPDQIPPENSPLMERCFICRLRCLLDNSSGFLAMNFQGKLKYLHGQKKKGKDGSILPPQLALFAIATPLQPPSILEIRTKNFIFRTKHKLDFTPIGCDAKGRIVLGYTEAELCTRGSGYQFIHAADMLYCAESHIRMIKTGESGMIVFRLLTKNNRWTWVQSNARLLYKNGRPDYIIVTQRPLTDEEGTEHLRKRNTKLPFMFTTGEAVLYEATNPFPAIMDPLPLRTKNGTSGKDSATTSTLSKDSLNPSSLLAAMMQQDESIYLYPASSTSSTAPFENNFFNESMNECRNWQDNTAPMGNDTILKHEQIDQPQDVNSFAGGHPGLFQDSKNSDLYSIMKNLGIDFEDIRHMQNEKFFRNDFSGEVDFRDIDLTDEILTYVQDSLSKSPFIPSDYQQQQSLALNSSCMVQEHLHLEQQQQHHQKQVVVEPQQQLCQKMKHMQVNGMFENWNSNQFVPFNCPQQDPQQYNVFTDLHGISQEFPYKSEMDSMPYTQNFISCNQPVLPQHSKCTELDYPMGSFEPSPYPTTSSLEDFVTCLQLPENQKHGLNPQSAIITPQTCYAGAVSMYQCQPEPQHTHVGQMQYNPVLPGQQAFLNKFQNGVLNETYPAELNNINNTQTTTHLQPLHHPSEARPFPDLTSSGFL
How it was run: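 Read-out: reporter mRNA quantified by RT-PCR with fluorescent primer extension and capillary electrophoresis. Human HepG2 liver cells carried transfected cis-promoter reporter units and were exposed to chemical for 24 h; gain or loss fitted relative to DMSO.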

[6] = ATG_AP_1_CIS: Attagene CIS-FACTORIAL HepG2 Assay for human Activator Protein 1 (AP-1) (AID 2282931); conditions: HepG2 Attagene cis-factorial AP-1 reporter mRNA; actives raise or lower the signal
How it was run: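 Fluorescence of labelled PCR fragments separated by capillary electrophoresis gives reporter mRNA levels. HepG2 with transfected cis-regulated reporter units, 24 h exposure; DMSO serves as baseline for bidirectional curve fits.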

[7] = ATG_AP_2_CIS: Attagene CIS-FACTORIAL HepG2 Assay for human Activator Protein 2 (AP-2) (AID 2282932); conditions: HepG2 AP-2 cis-reporter, Attagene transcription factor profiling; actives raise or lower the signal
How it was run: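 Read-out: fluorescent reporter mRNA via RT-PCR and capillary electrophoresis, 24 h post-dose in transiently transfected HepG2. Endogenous factors drive cis-promoter reporters; gain or loss of signal fitted bidirectionally against DMSO.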

[8] = ATG_BRE_CIS: Attagene CIS-FACTORIAL HepG2 Assay for human Bone Morphogenetic Protein (BMP) Response Element (BRE) (AID 2282933); conditions: HepG2 BMP response element reporter, Attagene transcription factor profiling; actives raise or lower the signal
How it was run: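 Fluorescence-labelled reporter cDNA fragments, separated by capillary electrophoresis, gave the signal for this component of a 52-readout multiplex. HepG2 cells were transfected, exposed to chemicals for 24 h, and compared with DMSO using bidirectional fitting.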

[9] = molecular target: Retinoic acid receptor alpha (Homo sapiens) (UniProt P10276); experiment: ATG_DR5_RAR_CIS: Attagene CIS-FACTORIAL HepG2 Assay for human Retinoic Acid Receptor Alpha (RARE), DR5 submotif (AID 2282934); conditions: HepG2 Attagene cis-factorial RARE DR5 reporter, mRNA; actives raise or lower the signal;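 as to AC50: reporter responds to endogenous RAR alpha beta and gamma in HepG2 not RARA alone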
Chain of Retinoic acid receptor alpha (Homo sapiens) (P10276 whole entry, looked up): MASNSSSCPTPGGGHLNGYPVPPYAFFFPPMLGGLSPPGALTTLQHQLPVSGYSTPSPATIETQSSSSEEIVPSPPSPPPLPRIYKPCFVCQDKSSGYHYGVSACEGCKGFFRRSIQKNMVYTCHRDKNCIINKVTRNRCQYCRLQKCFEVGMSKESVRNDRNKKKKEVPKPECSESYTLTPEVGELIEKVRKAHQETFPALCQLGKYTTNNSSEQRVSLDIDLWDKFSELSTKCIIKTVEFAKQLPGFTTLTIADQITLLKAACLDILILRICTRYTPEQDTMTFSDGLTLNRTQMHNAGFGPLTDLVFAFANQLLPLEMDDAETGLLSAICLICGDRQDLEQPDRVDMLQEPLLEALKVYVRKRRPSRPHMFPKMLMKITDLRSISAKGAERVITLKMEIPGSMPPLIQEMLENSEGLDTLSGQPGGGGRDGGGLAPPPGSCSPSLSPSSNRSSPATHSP
How it was run: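 Read-out: DR5-driven reporter transcript measured by RT-PCR, 6-FAM primer extension, HpaI digest and capillary electrophoresis. Human HepG2 liver cells carry transiently transfected cis-element reporter constructs; dosing lasts 24 h. Gain or loss of signal fitted against DMSO baseline.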

[10] = molecular target: Transcription factor E2F1 (Homo sapiens) (UniProt Q01094); experiment: ATG_E2F_CIS: Attagene CIS-FACTORIAL HepG2 Assay for human E2F Transcription Factor 1 (AID 2282935); conditions: HepG2 Attagene cis-reporter, E2F reporter RNA transcripts; actives raise or lower the signal
Chain of Transcription factor E2F1 (Homo sapiens) (Q01094 whole entry, looked up): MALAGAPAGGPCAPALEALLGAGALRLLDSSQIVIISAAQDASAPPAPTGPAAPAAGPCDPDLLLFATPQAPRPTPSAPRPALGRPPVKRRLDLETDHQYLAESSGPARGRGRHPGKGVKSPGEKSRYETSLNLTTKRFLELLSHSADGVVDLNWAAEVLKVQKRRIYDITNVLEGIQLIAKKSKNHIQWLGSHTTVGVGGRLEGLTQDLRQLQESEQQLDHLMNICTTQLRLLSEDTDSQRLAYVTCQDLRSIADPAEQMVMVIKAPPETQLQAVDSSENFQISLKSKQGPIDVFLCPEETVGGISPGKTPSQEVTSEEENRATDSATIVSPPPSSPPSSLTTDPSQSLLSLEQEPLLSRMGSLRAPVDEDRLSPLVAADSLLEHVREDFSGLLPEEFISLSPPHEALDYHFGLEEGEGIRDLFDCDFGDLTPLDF
How it was run: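 Transient MRTU transfection of HepG2; 24 h compound exposure; RNA → oligo(dT) RT → PCR → FAM label → HpaI cut → CE fluorescence. Gain/loss of signal fit against DMSO.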

[11] = ATG_E_Box_CIS: Attagene CIS-FACTORIAL HepG2 Assay for human Enhancer Box (E-box) (AID 2282936); conditions: HepG2 E-box cis-reporter transcription, actives raise or lower the signal
How it was run: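 Transiently transfected HepG2, endogenous TF-driven reporters, 24 h dosing. Readout: RT-PCR plus capillary electrophoresis of fluorescent reporter fragments. Gain or loss of signal fitted bidirectionally against DMSO baseline.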

[12] = ATG_M_61_CIS: Attagene CIS-FACTORIAL HepG2 Assay for M61 Transcription Factor (Internal Marker) (AID 2282937); conditions: HepG2 Attagene CIS-FACTORIAL M61 internal marker reporter; actives raise or lower the signal
How it was run: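 This endpoint serves as an internal background control within a multiplexed HepG2 cis-reporter panel. Cells are exposed for 24 h; reporter mRNA is amplified, fluorescently labelled and sized by capillary electrophoresis, with DMSO as negative control.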

[13] = ATG_EGR_CIS: Attagene CIS-FACTORIAL HepG2 Assay for human Early Growth Response 1 (EGR1) (AID 2282938); conditions: HepG2 Attagene CIS-FACTORIAL EGR reporter mRNA; actives raise or lower the signal
How it was run: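 HepG2, transient MRTU transfection (cis promoters), 24 h compound. RNA → RT (oligo-dT) → PCR → 6-FAM labelling → HpaI cut → CE fluorescence. Bidirectional fit, DMSO baseline.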

[14] = ATG_M_19_CIS: Attagene CIS-FACTORIAL HepG2 Assay for M19 Transcription Factor (Internal Marker) (AID 2282939); conditions: HepG2 Attagene CIS-FACTORIAL M19 internal marker reporter; actives raise or lower the signal
How it was run: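 HepG2, MRTU transient transfection, 24 h dosing. Total RNA → RT-PCR → 6-FAM primer extension → HpaI digest → CE fluorescence. Bidirectional curve fit, DMSO negative control.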

[15] = ATG_ERE_CIS: Attagene CIS-FACTORIAL HepG2 Assay for Estrogen Response Element (ERE) (AID 2282940); conditions: HepG2 ERE cis-reporter, Attagene RNA transcript; actives raise or lower the signal
How it was run: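 After a 24 h chemical treatment, RNA from reporter-transfected HepG2 cells is reverse-transcribed, PCR-amplified and fluorescently labelled. Fragments separated by capillary electrophoresis give reporter signal; DMSO serves as negative control.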

[16] = ATG_Ets_CIS: Attagene CIS-FACTORIAL HepG2 Assay for human Erythroblast Transformation Specific (ETS) (AID 2282941); conditions: HepG2 ETS cis-reporter transcription, actives raise or lower the signal
How it was run: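 Endogenous transcription factor activity read as reporter mRNA via RT-PCR and capillary electrophoresis, with gain or loss fitted bidirectionally against DMSO. Human HepG2 liver cells, transiently transfected CIS reporter constructs, 24 h exposure.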

[17] = molecular target: Hepatocyte nuclear factor 3-beta (Homo sapiens) (UniProt Q9Y261); experiment: ATG_FoxA2_CIS: Attagene CIS-FACTORIAL HepG2 Assay for human Forkhead box A2 (FOXA2) (AID 2282942); conditions: HepG2 cis-reporter transcription factor activity, 24 h; actives raise or lower the signal
Chain of Hepatocyte nuclear factor 3-beta (Homo sapiens) (Q9Y261 whole entry, looked up): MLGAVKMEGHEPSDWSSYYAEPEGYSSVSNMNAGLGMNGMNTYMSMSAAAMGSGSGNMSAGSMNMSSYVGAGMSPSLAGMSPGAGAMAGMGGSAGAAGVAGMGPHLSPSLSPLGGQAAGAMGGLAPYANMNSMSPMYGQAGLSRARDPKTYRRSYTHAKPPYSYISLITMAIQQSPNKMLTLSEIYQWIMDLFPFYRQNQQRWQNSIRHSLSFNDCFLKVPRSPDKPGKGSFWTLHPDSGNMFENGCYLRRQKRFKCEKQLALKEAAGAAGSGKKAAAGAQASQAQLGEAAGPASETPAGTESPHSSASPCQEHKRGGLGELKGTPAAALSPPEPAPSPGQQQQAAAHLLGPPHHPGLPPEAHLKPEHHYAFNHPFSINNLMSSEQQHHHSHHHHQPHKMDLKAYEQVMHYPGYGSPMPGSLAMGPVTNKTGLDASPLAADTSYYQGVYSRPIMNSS
How it was run: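 Cells: HepG2, transient multiplex reporter transfection. Exposure 24 h. Detection: reporter-specific RT-PCR, fluorescent labelling, restriction digest, capillary electrophoresis. Analysis: bidirectional curve fit, DMSO as negative control.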

[18] = ATG_FoxO_CIS: Attagene CIS-FACTORIAL HepG2 Assay for human Forkhead box O (FoxO) (AID 2282943); conditions: HepG2 Attagene cis-reporter, FoxO element, mRNA; actives raise or lower the signal
How it was run: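 Read-out: fluorescence of 6-FAM-labelled reporter cDNA fragments resolved by capillary electrophoresis. Transiently transfected HepG2 cells were dosed for 24 h; activity fitted in both directions relative to DMSO controls.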

[19] = ATG_GATA_CIS: Attagene CIS-FACTORIAL HepG2 Assay for human GATA Binding Protein (AID 2282944); conditions: HepG2 GATA cis-element reporter, Attagene multiplex mRNA; actives raise or lower the signal
How it was run: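 Cells: HepG2, transiently transfected with cis-regulated reporter transcription units. Exposure: 24 h. Detection: RT-PCR plus capillary electrophoresis of FAM-labeled fragments. Analysis: bidirectional, DMSO as baseline.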

[20] = ATG_CMV_CIS: Attagene CIS-FACTORIAL HepG2 Assay for human CMV (Internal Marker) (AID 2282928); conditions: HepG2 CMV promoter reporter, transcription factor profiling; actives raise or lower the signal;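 also: endpoint acts as a background internal control marker rather than a target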
How it was run: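 Bidirectional fits against DMSO are applied to reporter mRNA, read by RT-PCR with capillary electrophoresis, from HepG2 cells exposed 24 h. The endpoint serves as an internal CMV background marker within the cis-factorial reporter panel.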

CCCC(=O)OCC(COC(=O)CCC)OC(=O)CCC
outcome [1]: inactive
outcome [2]: inactive
outcome [3]: inactive
outcome [4]: inactive
outcome [5]: inactive
outcome [6]: inactive
outcome [7]: inactive
AC50 [8]: 57.5 µM (active)
AC50 [9]: 37.5 µM (active)
outcome [10]: inactive
outcome [11]: inactive
outcome [12]: inactive
outcome [13]: inactive
outcome [14]: inactive
outcome [15]: inactive
outcome [16]: inactive
outcome [17]: inactive
outcome [18]: inactive
outcome [19]: inactive

CCc1cc(Cc2cc(CC)c(N)c(CC)c2)cc(CC)c1N
outcome [1]: inactive
AC50 [2]: 33.4 µM (active)
outcome [3]: inactive
AC50 [20]: 6.64 µM (active)
outcome [5]: inactive
AC50 [6]: 23.6 µM (active)
outcome [7]: inactive
outcome [8]: inactive
AC50 [9]: 2.96 µM (active)
AC50 [10]: 54.4 µM (active)
AC50 [11]: 9.07 µM (active)
outcome [12]: inactive
outcome [13]: inactive
outcome [14]: inactive
outcome [16]: inactive
AC50 [17]: 33.4 µM (active)
AC50 [18]: 58.8 µM (active)
outcome [19]: inactive

CC(=O)c1ccccc1N
outcome [1]: inactive
outcome [2]: inactive
outcome [3]: inactive
outcome [20]: inactive
outcome [4]: inactive
outcome [6]: inactive
outcome [7]: inactive
outcome [8]: inactive
outcome [9]: inactive
outcome [10]: inactive
outcome [12]: inactive
outcome [13]: inactive
outcome [14]: inactive
outcome [15]: inactive
outcome [16]: inactive
outcome [17]: inactive
outcome [18]: inactive
outcome [19]: inactive
